Test results reported in PubChem BioAssay.
Values without a mark were called inactive. Active and inactive are the calls of the source. Unless noted, no stated cut-off is given here; in the data, active means inhibition above about 42%; inactive means the rest.

System: not listed separately
Assay: StAR promoter reporter inhibitors, counter-screen for LRH-1 inverse agonist project, cell-based, luminescence, high throughput (AID 651611; in the data active means inhibition above about 28%)
Settings: StAR promoter luciferase reporter counterscreen, at 3.6 µM, stronger effect = higher value

Structure (SMILES)	inhibition
C[C@@H]1CN([C@@H](C)CO)S(=O)(=O)c2ccc(-c3ccc(C#N)cc3)cc2O[C@@H]1CN(C)Cc1ccccn1	24.5%
O=C(NC1CCC(CC2CCC(NC(=O)C(Cl)Cl)CC2)CC1)C(Cl)Cl (centres undefined)	6.07%
Cc1no[n+]([O-])c1COc1ccc(/C=N/n2nnnc2N)cc1	-1.3%
COc1ccc(C2=CC(=O)OC3(CCCC3)O2)cc1	15%
O=C(CCl)NCCCN(C(=O)C(Cl)Cl)c1ccc([N+](=O)[O-])cc1	16.7%
Cc1ccc(-c2cc(NC=O)c3ncc(-c4cnn(C)c4)n3c2)cc1	50.1% (active)
CCOc1ccc(NC(=O)COC(=O)c2ncc(Cl)c(Cl)c2Cl)cc1	21.6%
Cc1cccc(OCC(=O)Nc2ccncc2)c1C	6.9%
O=c1c2ccc(Cl)cc2nc(-c2cccc(C(F)(F)F)c2)n1O	26.8%

Molecular target: Nuclear receptor subfamily 5 group A member 2 (Homo sapiens) (UniProt O00482)
Assay: LRH-1 (NR5A2) inverse agonists, retest, confirmation, cell-based, luminescence (AID 651613);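 further: HEK293T cells co-transfected with LRH-1 and StAR promoter luciferase reporter; 0% = vehicle wells and 100% = parental cells lacking receptor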
Settings: cell-based LRH-1 luciferase reporter, inverse agonism; at 3.6 µM; stronger effect = higher value

Nuclear receptor subfamily 5 group A member 2 (Homo sapiens), sequence (O00482 whole entry, looked up): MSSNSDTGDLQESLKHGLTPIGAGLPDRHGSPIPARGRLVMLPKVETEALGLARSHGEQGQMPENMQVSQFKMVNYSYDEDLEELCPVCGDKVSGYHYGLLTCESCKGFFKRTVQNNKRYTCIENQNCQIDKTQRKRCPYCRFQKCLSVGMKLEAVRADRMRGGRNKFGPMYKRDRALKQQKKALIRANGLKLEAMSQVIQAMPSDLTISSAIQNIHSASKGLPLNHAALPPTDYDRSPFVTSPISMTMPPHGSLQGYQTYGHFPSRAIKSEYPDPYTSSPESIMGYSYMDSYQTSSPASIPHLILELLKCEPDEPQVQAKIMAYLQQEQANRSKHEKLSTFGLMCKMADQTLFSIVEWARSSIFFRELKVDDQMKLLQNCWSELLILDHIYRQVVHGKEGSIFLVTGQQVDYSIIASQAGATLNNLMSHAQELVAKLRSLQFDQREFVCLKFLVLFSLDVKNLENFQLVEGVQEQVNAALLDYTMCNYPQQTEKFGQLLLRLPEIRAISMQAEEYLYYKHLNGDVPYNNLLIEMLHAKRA

Structure (SMILES)	inhibition
c1ccc(C2=Nn3c(nnc3-c3n[nH]c4c3CCC4)SC2)cc1	50.8% (active)
Cc1cccc(NC(=O)COC(=O)c2cccs2)c1C	52.7% (active)
CC(=O)N1CCN(c2ccc(NCc3ccc(C)cc3)cc2)CC1	34.2%
Cn1c(=O)n(C)c2cc(NC(=O)CCl)ccc21	73.4% (active)
COc1cccc(C(C)(O)c2nc(-c3cccc(C#N)c3)cs2)c1 (centres undefined)	55.2% (active)
O=[N+]([O-])c1cccc(-c2ccc3nnc(SCc4cccnc4)n3n2)c1	62.1% (active)
c1csc(CCNc2ncnc3sc4c(c23)CCC4)c1	63.7% (active)
Cc1ccccc1OCC(=O)N/N=C/c1ccc([N+](=O)[O-])o1	57.5% (active)
O=C(Nc1nc2ccc(F)cc2s1)c1ccc([N+](=O)[O-])o1	0.34%
CCC(=O)N1CCN(c2ccc(NC(=O)c3ccc([N+](=O)[O-])o3)cc2Cl)CC1	56.2% (active)
Cc1sc(NC(=S)NC(=O)CCc2ccccc2)c(C(N)=O)c1C	35.5%
Cc1cc(C)n(-c2nc(Nc3ccccc3C(F)(F)F)nc(-n3nc(C)cc3C)n2)n1	21.6%
O=C(Nc1ccc(N2CCN(C(=O)c3ccccc3)CC2)cc1)c1ccc([N+](=O)[O-])o1	64.8% (active)
O=[N+]([O-])c1ccc(/C=N/n2c(CO)nc3ccccc32)s1	62.2% (active)
CC(C)c1cc(NC(=O)CCl)on1	47.4% (active)
COc1ccc(N2CC(C(=O)N/N=C/c3ccc(C)cc3)CC2=O)cc1 (centres undefined)	40%
COc1ccc(N=C2NN=C(c3c(C)[nH]c4ccccc34)CS2)cc1	43.1% (active)
CC(C)Oc1cccc(-c2cc(C(=O)NN3CCOCC3)c3ccccc3n2)c1	40.7%
Cc1nn(CC(=O)NCCC2=CCCCC2)c(C)c1[N+](=O)[O-]	48.9% (active)
O=C(COc1cc2oc(=O)cc(-c3ccccc3)c2cc1Cl)NCCN1CCOCC1	40.5%

Structure (SMILES)	inhibition
Cc1cc2oc(=O)cc(-c3ccccc3)c2c(C)c1-c1ccc(CO)cc1	71.5% (active)
CCOc1ccc(Cc2nnc(SCC(=O)Nc3ccc(C(C)=O)cc3)[nH]c2=O)cc1	52% (active)
O=C(Nc1ccc(N2CCOCC2)c(Cl)c1)c1ccc([N+](=O)[O-])o1	9.33%
Cc1cccc(CN2C(=O)CSc3ccc(C(=O)NC4CC4)cc32)c1	62.2% (active)
O=C(NCc1cccc(C(F)(F)F)c1)c1cc(-c2ccccc2)nn1CC1CC(c2cccnc2)=NO1 (centres undefined)	36.4%
CC(C)C(=O)Nc1ccc(C(=O)CN2C(=O)NC3(CCOc4ccccc43)C2=O)cc1 (centres undefined)	37.1%
O=NN(CCc1ccncc1)c1ccc(OCc2ccccc2)cc1	73.2% (active)
Cc1ccc(Nc2nc(-c3cccnc3)nc3ccccc23)cc1	54.1% (active)
COc1cccc(C(=O)N/N=C2/SCC(=O)N2CCc2ccc(OC)c(OC)c2)c1	31.3%
Cc1cccc(C(=O)N[C@H](C(=O)Nc2ncc(C)s2)C(C)C)c1	58.7% (active)
CCn1cc(Br)c(C(=O)Nc2ccccc2C(=O)OC)n1	47.4% (active)
C[C@@H]1CN([C@@H](C)CO)S(=O)(=O)c2ccc(-c3ccc(C#N)cc3)cc2O[C@@H]1CN(C)Cc1ccccn1	51.8% (active)
O=C(NC1CCC(CC2CCC(NC(=O)C(Cl)Cl)CC2)CC1)C(Cl)Cl (centres undefined)	58.2% (active)
Cc1no[n+]([O-])c1COc1ccc(/C=N/n2nnnc2N)cc1	51.9% (active)
COc1ccc(C2=CC(=O)OC3(CCCC3)O2)cc1	60.5% (active)
O=C(CCl)NCCCN(C(=O)C(Cl)Cl)c1ccc([N+](=O)[O-])cc1	59.2% (active)
Cc1ccc(-c2cc(NC=O)c3ncc(-c4cnn(C)c4)n3c2)cc1	52% (active)
CCOc1ccc(NC(=O)COC(=O)c2ncc(Cl)c(Cl)c2Cl)cc1	38.4%
Cc1cccc(OCC(=O)Nc2ccncc2)c1C	60% (active)
O=c1c2ccc(Cl)cc2nc(-c2cccc(C(F)(F)F)c2)n1O	42.6% (active)
